MCF10A rerep – DNA re-replication induction in MCF 10a cells; MCF 10A DNA re-replication, Hoechst nuclear intensity, 48 h; Potency, µM (top dose mostly 46.1 µM), without a hit: at the top dose activity, positive = re-replication, usual class: activators; actives 2.9% (n = 350,000); AID 624296; note: % of control where 0% means no effect; nearly all actives have a fitted effect of over 50% in size
KB-3-1 tox – KB-3-1 parental cell cytotoxicity; KB-3-1 viability, CellTiter-Glo ATP luminescence, 72 h; Potency, µM (highest dose often 46.1 µM), usual class: cytotoxic; actives 1.4% (n = 400,000); note: % is set by controls: 0 for no effect and ±100 for the full control effect; nearly all actives have a fitted effect of over 60% in size
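Multi-concentration cytotoxicity screen in KB-3-1 cells grown in DMEM lacking phenol red with 10% FBS. After 72 h at 37 °C with compound, ATP-dependent luminescence was recorded.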
HT1080 IDH1KD tx – kills HT-1080 cells with IDH1 knockdown; HT-1080 IDH1 knockdown viability, ATP luminescence, 48 h; Potency, µM (series often up to 46.1 µM), for inactives: at the highest dose activity, negative = toxicity, usual class: cytotoxic; actives 2% (n = 360,000); AID 686971;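 note: 0% = DMSO wells and -100% = cell-free medium wells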
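CellTiter-Glo luminescence after 48 h compound exposure at 37 degrees C of IDH1-knockdown HT-1080 cells in 5% FBS RPMI. %Activity scaled between DMSO wells and cell-free media wells, with curves fitted and assigned curve classes.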
HT1080NT lethal – kills 2HG-producing HT-1080-NT fibrosarcoma cells; HT-1080-NT fibrosarcoma viability, CellTiter-Glo ATP luminescence, 48 h; Potency, µM (top dose mostly 46.1 µM), for the others: top-dose activity, negative = less viability, usual class: cytotoxic; actives 1.6% (n = 360,000);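 note: NT is the 2HG producing partner of a matched IDH1 knockdown line; 0% = DMSO-treated cells and -100% = media-only wells without cells; nearly all actives have a fitted effect of over 55% in size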
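HT-1080-NT fibrosarcoma cells (2HG-overproducing), 750 cells/well in RPMI with 5% FBS, dosed after 2 h and incubated 48 h at 37C. CellTiter-Glo luminescence normalized to DMSO and no-cell wells; concentration-response curves fitted and classed.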
SW480 rerep – induces DNA re-replication in SW480 colon adenocarcinoma cells | Potency, µM (series often up to 46.1 µM), for inactives: top-dose re-replication activation, most hits filed as activators | SW480 DNA re-replication, Hoechst DNA content imaging, 48 h | actives 1.8% (n = 340,000) | AID 624297; note: % of control where 0% means no effect; nearly all actives have a fitted effect of over 55% in size
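Readout is total intensity of Hoechst-stained nuclei, excited at 405 nm and collected at 500-530 nm. Compound treatment lasted 48 hr at 37 C in 5% CO2 before staining.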
KB-V1 MDR tox – kills drug-selected multidrug resistant KB-V1 cells; KB-V1 MDR cells viability, CellTiter-Glo, 72 h; AID 1347076; actives 3.4% (n = 400,000); Potency, µM (highest dose often 46.1 µM), actives largely listed as cytotoxic; note: % is set by controls: 0 for no effect and ±100 for the full control effect; nearly all actives have a fitted effect of over 60% in size
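qHTS viability screen in drug-selected KB-V1 MDR cells: 72 h compound treatment at 37 degrees C, ATP luminescence end point.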
* = called active by the depositor; i = inactive; ? = inconclusive; . = no result shown; [ ] = another dose, or the depositor's remark. An excerpt weighted towards active compounds, which were near 8% of everything screened. Calls come from the whole dose curve; as a rule, active = well fitted curve in the direction sought with a large enough effect; inconclusive = small, poorly fitted or top-dose-only effect, or another doubt; inactive = no such curve, though single readings can be large; an effect the other way counts as inactive or inconclusive. Potency is the fitted concentration of half-maximal effect.

SMILES	MCF10A rerep	KB-3-1 tox	HT1080 IDH1KD tx	HT1080NT lethal	SW480 rerep	KB-V1 MDR tox
O=S(=O)(Nc1ccc(S(=O)(=O)N2CCOCC2)cc1)c1ccc(Br)cc1	?	i	7%	0%	-5%	i
COC(=O)c1cn(C(=O)c2ccc(C)cc2)c2ccccc12	4%	i	-17%	-18%	7.3µM*	i
O=C(Cn1cnc2sc(-c3ccccc3)cc2c1=O)NCCc1ccccc1	?	i	-5%	-6%	?	?
COc1ccc(-c2csc3nc(-c4cccnc4)nc(Cl)c23)cc1OC	18µM*	i	?	-26%	?	i
CCOC(=O)c1c(NC(=O)C(NCCN(C)C)c2ccccc2)sc2c1CCCC2 (centres undefined)	18µM*	?	18µM*	?	?	i
Cc1ccc(C2=CC(=O)CC(C)(C)C2)cc1	-3%	i	2%	-6%	-6%	i
O=C(Cn1nc(Cc2cccnc2)c2ccccc2c1=O)Nc1cc(F)ccc1F	1%	i	7%	5%	-3%	i
O=C1NC(Cc2ccc(O)cc2)c2nc3cc(Cl)ccc3c(=O)n2-c2cc3ccccc3cc21 (centres undefined)	.	?	16µM*	23µM*	.	?
COc1cc(C2NC(=O)NC(c3ccccc3)=C2C(C)=O)c(Cl)cc1OCC(=O)O (centres undefined)	7%	?	15%	17%	4.1µM*	i
COCCCNc1nc2nonc2nc1N1CCC(C(C)N2CCOCC2)CC1 (centres undefined)	9%	i	1%	2%	-128%	i
Cc1ccccc1Cn1c(=N)n(CC(O)c2ccco2)c2ccccc21 (centres undefined)	26%	i	?	?	10%	?
Cc1ccc2nc3n(c(=O)c2c1)-c1cc2ccccc2cc1C(=O)NC3Cc1ccc(O)cc1 (centres undefined)	.	?	13µM*	9.2µM*	.	i
CN(C)c1cc(N/N=C/c2ccccc2C(F)(F)F)nc(N(C)C)n1	?	i	-8%	-5%	-2%	i
CN(C)CCNc1ccc2nnn3c4ccc(O)cc4c(=O)c1c23	7%	7.3µM*	21µM*	23µM*	9%	?
COc1ccccc1C(=O)N1CCC(C(=O)c2ccc(F)cc2)CC1	0%	i	-4%	0%	1%	9.2µM*
Oc1cccc(/C=C/c2ccc3cccc(O)c3n2)c1	?	?	?	33µM*	0%	?
Cc1cc(Br)ccc1NC(=O)CNC(=O)COc1ccccc1C	-2%	i	17%	10%	141%	?
O=C(NCc1nnnn1-c1ccc(F)cc1)c1cc2ccccc2o1	.	i	0%	1%	.	i
CCCCOC(=O)c1ccc(NS(=O)(=O)c2c(C)nc3scc(C)n3c2=O)cc1	.	i	.	.	.	8.2µM*
CC(OC(=O)CCOc1ccccc1)C(=O)Nc1ccc(Cl)cn1 (centres undefined)	16µM*	i	13%	0%	?	i
COc1ccc(NC(=O)C2(C)CCN2C(=O)c2ccc(C(C)(C)C)cc2)cc1OC (centres undefined)	.	15µM*	?	2%	.	16µM*
COC(=O)c1ccc(OC)c(CSc2nnc(COc3ccccc3)o2)c1	4%	i	?	-2%	-1%	21µM*
N#C/C(=N\Nc1ccc([N+](=O)[O-])cc1)C(N)=S	?	?	13µM*	?	-9%	?
COc1cc(CNc2ccc(N3CCN(C(C)=O)CC3)cc2)ccc1OCc1ccc(F)cc1	10µM*	i	?	23µM*	1%	i
O=C(COc1ccc(Cl)cc1)N1CCN(S(=O)(=O)c2ccccc2)CC1	17%	i	13%	6%	0%	i
COCCNC(=O)C1CCCN(C(=O)c2nc3ccccc3s2)CC1 (centres undefined)	.	i	3%	12%	.	i
